# According to ChEMBL document CHEMBL1157539, “Thousands of chemical starting points for antimalarial lead identification” (Nature, 2010):
# Test system: HepG2
# Test: GSK_TCMDC: Percent inhibition of human HepG2 cell line. Test compounds present at 10uM.
# Format: functional
row,SMILES,Inhibition
1,Cl.O=S(=O)(Nc1cc2c(cc1OCc1ccccc1)CCN(C1CCC1)CC2)c1ccc(-c2ccc(Cl)cc2)cc1,18%
2,CN1CCN(c2cc3c(Nc4ccc5c(cnn5Cc5ccccc5)c4)ncnc3cn2)CC1,9%
3,O=C(Nc1ccc(OC2CCN(Cc3ccccc3)C2)c(Cl)c1)c1ccsc1.O=C(O)C(F)(F)F (centres undefined),12%
4,CC(C)(C)OC(=O)NCC(=O)N(Cc1ccccc1)Cc1ccccc1,0%
5,Cc1cccc(Cl)c1S(=O)(=O)N1CCCCC(c2ccc(C(F)(F)F)cc2)=N1,5%
6,CC1CCCN(Cc2cc(Cl)cc(Cl)c2O)C1 (centres undefined),22%
7,O=C(Nc1cccc(N2CCC(NCc3cnn(-c4cccc(F)c4)c3)CC2)c1)c1ccncc1,50%
8,COc1ccc(NC(=O)Nc2ccc(-c3cccc(-c4nc5cccc(C)c5[nH]4)c3)cc2)cc1,33%
9,OC(CNc1ccnc(Nc2ccc(Cl)cc2)n1)c1ccc(C(F)(F)F)cc1 (centres undefined),0%
10,CC(Oc1ccc(Cl)cc1)C(=O)Nc1cc(C(F)(F)F)ccc1N1CCOCC1 (centres undefined),14%
11,O=C(Nc1ccon1)c1cc(-c2cccnc2)nc2ccc(Cl)cc12,0%
12,Cc1cccc2nc(-c3ccc(-c4ccc(CN5CCN(CC6CCCN(C)C6)CC5)cc4)s3)[nH]c12.O=C(O)C(F)(F)F (centres undefined),63%
13,COc1ccc(N2CCN(CCCN3CCN(C(=O)c4ccc(/C=C/c5ccc(Cl)c(Cl)c5)cc4)CC3)CC2)c(OC)c1.O=C(O)/C=C/C(=O)O,47%
14,Cc1cc(=O)[nH]c2cc(Nc3ccnc(Nc4cccc(C(N)=O)c4)n3)ccc12.Cl,27%
